# HSP90 inh – inhibitors of HSP90 luciferase refolding in rabbit reticulocyte lysate. actives 0.91% (n = 290,000). AID 1789. inhibition, % at 5.6 µM. luciferase refolding luminescence, 3 h;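 active = inhibition above the screen-wide mean plus 3 SD, computed separately per campaign, cut at about 16% in these data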;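 also: 0% = DMSO wells and 100% = 60 µM geldanamycin wells; inhibitors lower the luminescence because luciferase stays unfolded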
# HSF1 inhib – HSF1 inhibition; NIH3T3-HGL HSE-luciferase, MG132-induced, luminescence 8 h; active compounds read low; activity change, negative = inhibition, % at 7.5 µM (by protocol); actives 0.77% (n = 300,000); AID 2098;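 active = more than half of replicate wells show activity change below -50%, luminescence cut by over half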;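 also: luciferase reports HSF-1 transcriptional activity via heat shock element; 0% = median of DMSO wells and -100% = zero luminescence signal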
# HIF act – HIF pathway transcriptional activation; AID 1910; actives 0.32% (n = 300,000); U2OS HRE-luciferase reporter, luminescence; normalized: DMSO 0%, desferrioxamine 100%; activation, % at 7.5 µM (by protocol);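 active = mean activation of at least 10% of the iron chelator positive control signal, with at least half of replicates also reaching 10%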
# ARNT TACC3 PPI – disruptors of human ARNT/TACC3 interaction | AlphaScreen His-ARNT PAS-B/GST-TACC3 binding, luminescence; TACC3 fragment carries E629A point mutation | inhibition, % at 9.99 µM | actives 0.66% (n = 390,000);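 active = mean inhibition of replicates at least 50% and at least half of replicates each reaching 50%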;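 also: 0% = complete ARNT plus TACC3 wells and 100% = ARNT alone without TACC3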
# HSF-1 act – increases HSF-1 driven luciferase reporter signal; AID 504408; NIH3T3-HGL HSF-1 luciferase reporter, MG132, 8 h; 100% = twice DMSO control signal; activation, % at 9 µM; actives 1.7% (n = 300,000);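 active = mean replicate activation of at least 50% with a set share of replicates each reaching 50%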;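 also: 0% = median of the neutral control wells and 100% = twice that signal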
# HSP90 inh confirm – HSP90 inhibition, confirmation assay. actives 64% (n = 2,300). shares compounds with HSP90 inh. inhibition, % at 5.9 µM. rabbit reticulocyte lysate, luciferase refolding luminescence, 3 h. AID 1846; in the data active = inhibition above about 18%;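 also: 0% = vehicle wells and 100% = reference inhibitor wells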
# luciferase ctr – firefly luciferase inhibition, HSP90 counter-screen. AID 1847. purified native firefly luciferase, luminescence. inhibition, % at 5.9 µM. shares compounds with HSP90 inh. actives 48% (n = 2,300);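 active = inhibition above the mean inhibition of all tested sample wells plus 3 SD, cut at about 10% in these data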;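 also: 0% = DMSO with luciferase and 100% = wells lacking luciferase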
# Target sequence (P08659 whole entry, looked up): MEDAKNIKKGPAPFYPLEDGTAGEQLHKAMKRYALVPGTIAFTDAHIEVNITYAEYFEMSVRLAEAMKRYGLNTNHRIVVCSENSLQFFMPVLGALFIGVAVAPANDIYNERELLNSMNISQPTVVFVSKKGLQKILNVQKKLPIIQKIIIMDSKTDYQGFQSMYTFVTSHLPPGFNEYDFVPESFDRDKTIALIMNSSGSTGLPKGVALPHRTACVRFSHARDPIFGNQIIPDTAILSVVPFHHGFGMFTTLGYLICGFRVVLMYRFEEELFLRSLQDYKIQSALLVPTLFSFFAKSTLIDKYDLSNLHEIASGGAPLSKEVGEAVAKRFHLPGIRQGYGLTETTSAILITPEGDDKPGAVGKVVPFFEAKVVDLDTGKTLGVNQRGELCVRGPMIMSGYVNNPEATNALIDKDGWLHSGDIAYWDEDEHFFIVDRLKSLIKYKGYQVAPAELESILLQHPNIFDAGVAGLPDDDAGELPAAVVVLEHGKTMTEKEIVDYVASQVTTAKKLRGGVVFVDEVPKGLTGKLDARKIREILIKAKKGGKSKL
# Starred values were filed as active, the others as inactive; ? = inconclusive; . = not tested or not shown. Only some compounds are listed: those with a hit (about 3.1% of all), similar ones and a draw of the others.
SMILES,HSP90 inh,HSF1 inhib,HIF act,ARNT TACC3 PPI,HSF-1 act,HSP90 inh confirm,luciferase ctr
Cc1nn(CC(=O)c2ccccc2Cl)c(C)c1[N+](=O)[O-],22*,-32,2,-9,-37,33*,28*
Cc1cc(N=Nc2ccc(C)c(N=Nc3cc(C)c(N)cc3N)c2)c(N)cc1N,17*,-16,4,29,-19,33*,51*
CCOC(=O)CSc1nc2ccccc2c(=O)n1NC(=O)c1ccccc1,20*,3,1,4,-24,1,-4
O=C(Nc1nccs1)c1sc2ccccc2c1Cl,23*,-2,-1,30,28,50*,45*
CCc1sc(C(=O)Nc2ncccc2O)cc1C,22*,20,-2,25,21,52*,42*
Fc1ccc(NC(=S)N/N=C/c2ccc(F)c(F)c2)cc1,-2,26,3,0,38,.,.
CCCC(=O)Nc1cccc(NC(=O)c2ccc([N+](=O)[O-])cc2Cl)c1,-2,-7,-1,-3,-11,.,.
O=C(Cc1ccncc1)Nc1ccc2c(c1)[C@H]1C[C@@H](CC(=O)N3CCOCC3)O[C@@H](CO)[C@H]1O2,.,.,.,3,.,.,.
Cc1cc(C(=O)CSc2nc3ccccc3c(=O)n2C)c(C)n1CC1CCCO1 (stereo not drawn),-2,1,0,.,0,.,.
CNC[C@@H]1Oc2ncc(C#CC3(O)CCCC3)cc2C(=O)N([C@@H](C)CO)C[C@@H]1C,.,.,.,-1,.,.,.
CCNC(=O)C[C@@H]1CC[C@H]2[C@H](COc3ccc(NC(=O)c4cccc(C(F)(F)F)c4)cc3C(=O)N2C)O1,.,.,.,-2,.,.,.
CSc1cccc(NC(=O)C2CCCN(S(=O)(=O)c3ccc(F)cc3)C2)c1 (stereo not drawn),5,7,0,-3,5,.,.
CCOCCCNC(=O)c1ccc(Cn2c(=S)[nH]c3c([nH]c4ccc(OC)cc43)c2=O)cc1,3,2,1,-3,-3,.,.
Cc1cccc(S(=O)(=O)N2CC[C@H]3[C@@H](CO)N(C)c4ccc(-c5ccccc5F)cc4[C@H]32)c1,.,.,.,-3,.,.,.
COc1ccc(-c2ncc3ccccn23)cc1OC,-5,8,2,11,26,.,.
CC(=O)c1sc(NC(=O)C2COc3ccccc3O2)nc1C (stereo not drawn),43*,-1,-3,-1,-5,70*,66*
Cc1ccccc1NC(=O)N1CCCC(c2nc(-c3ccc(C(C)C)cc3)no2)C1 (stereo not drawn),70*,-44,0,0,-50,4,-24
O=C(CSc1cn(CCNC(=O)c2ccccc2)c2ccccc12)NCc1ccco1,28*,2,1,1,9,25*,-8
COc1ccc(C(=O)Nn2c(SCC(=O)c3ccccc3)nc3ccccc3c2=O)cc1,48*,-59*,-2,-3,-60,53*,48*
O=C(O)c1ccc(NS(=O)(=O)c2cccc3cccnc23)cc1,2,-3,.,-8,6,.,.
CCN(CC)c1ccc(C(=O)O)cc1,6,-9,0,0,-12,.,.
Cc1ccccc1S(=O)(=O)NCC[C@H]1CC[C@H](NC(=O)C2CCOCC2)[C@H](CO)O1,.,.,.,-3,.,.,.
C[C@@H]1CN([C@@H](C)CO)C(=O)c2cc(NC(=O)CCCN(C)C)ccc2O[C@H]1CN(C)S(=O)(=O)c1ccc(F)cc1,.,.,.,-8,.,.,.
Cc1ccc2c(c1)C(=O)C(=O)N2CCOc1ccccc1,21*,1,0,8,-12,3,-26
Cc1cc(NC(=O)c2cccc(COc3ccc(Br)cc3)c2)no1,21*,-2,0,-4,0,64*,53*
SMILES,HSP90 inh,HSF1 inhib,HIF act,ARNT TACC3 PPI,HSF-1 act,HSP90 inh confirm,luciferase ctr
COc1ccc(C(=O)Nn2c(SCc3ccc([N+](=O)[O-])cc3)nc3ccccc3c2=O)cc1,55*,?,0,-6,-60,45*,33*
C[C@@H]1CN([C@@H](C)CO)C(=O)c2cc(NC(=O)c3ccncc3)ccc2O[C@@H](C)CCCCO[C@H]1CN(C)S(C)(=O)=O,.,.,.,5,.,.,.
COc1ccc(-c2csc(Nc3ccc(S(N)(=O)=O)cc3)n2)cc1OC,23*,1,0,.,18,-7,-6
CCNC(=S)N/N=C/c1ccccc1[N+](=O)[O-],20*,5,0,-4,-3,0,-3
Cc1cccc(NC(=O)CSc2nnc(Cn3nnc(-c4ccccc4)n3)n2-c2ccccc2)c1,21*,13,-1,-4,8,5,-10
O=C(Nc1ccccc1)Nc1ccc(C(=O)N2CCCC2)cc1,22*,13,0,-6,44,43*,20*
COc1ccc(C(=O)Nc2ccc3c(c2)OC[C@@H](C)NC[C@H](C)[C@@H](OC)CN(C)C3=O)cc1,.,.,.,-5,.,.,.
O=C(Nc1ccc(Cl)cc1[N+](=O)[O-])c1ccc2c(c1)OCCO2,1,22,4,2,35,.,.
COCCn1c(C)cc(C(=O)Cn2nc(C(=O)O)c3ccccc3c2=O)c1C,67*,-17,4,-9,-30,75*,1
CCC(=O)c1ccc(OCC(O)CN2CCN(c3ccccn3)CC2)cc1 (stereo not drawn),-1,5,0,7,10,.,.
Cn1c(=O)n(CCOc2ccc([N+](=O)[O-])cc2)c2ccccc21,2,18,2,-6,17,.,.
Cc1cc(O)ccc1Nc1nc(-c2sc(N)nc2C)cs1,34*,.,.,12,.,-4,-9
C[C@@H](NC(=O)C[C@@H]1CC[C@@H](NS(=O)(=O)c2cccc(F)c2)[C@@H](CO)O1)c1ccccc1,.,.,.,-2,.,.,.
O=C(O)c1cccc(N/N=C/c2cccc3ccccc23)c1,63*,-2,-1,.,-13,87*,90*
Cc1cc2ccccc2n1CCNC(=O)c1cccs1,23*,-4,2,3,-5,39*,-3
Cn1c(=O)[nH]c(=O)c2c1nc(Br)n2CC(O)COCc1ccccc1 (stereo not drawn),17*,0,0,-4,-19,0,-1
Cc1ccc(C)c(Cn2nnc3c(=O)[nH]c(C4CCN(S(=O)(=O)c5ccc(S(=O)(=O)N(C)C)cc5)CC4)nc32)c1,22*,0,-1,-3,0,19*,-2
CCC(=O)Nc1cccc(-c2ccc(N3CCCCC3)nn2)c1,25*,23,-1,4,28,47*,15*
O=C(N/N=C/c1ccc(-c2cccc([N+](=O)[O-])c2)o1)c1ccc([N+](=O)[O-])cc1,4,-1,0,1,-6,.,.
CCOC(=O)N1CCN(Cc2nc(N)nc(Nc3ccc(OC)cc3)n2)CC1,-4,-12,0,15,-11,.,.
CC(C)NC(=O)N(C)C[C@H]1OCCCC[C@@H](C)Oc2ccc(NS(=O)(=O)c3cn(C)cn3)cc2C(=O)N([C@H](C)CO)C[C@H]1C,.,.,.,6,.,.,.

# Compound activity deposited in PubChem by several laboratories.
